Assay outcomes as filed in PubChem BioAssay.
A selection: hits, their analogues and other compounds. The true share with any hit is near 27%.
CYP2C9 activ – increases human cytochrome P450 2C9 activity; P11712; recombinant CYP2C9, luciferin-H conversion, luminescence; active compounds read high; factor 1 = untreated enzyme, 0 = blocked; activation factor at 5 µM; hit rate 1.4% among 96,000; AID 1024;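 active = activation factor of 2 or more for CYP2C9 at a 5 µM dose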;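 also: 0 = sulfaphenazole-blocked wells and 1 = vehicle-only wells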
CYP2C19 activ – cytochrome P450 2C19 (human) activation. 96,000 tested, under 10 active. P33261. activation factor at 5 µM. recombinant CYP2C19, luciferin-H EGE luminescence; active compounds read high; 0 = fully inhibited enzyme, 1 = untreated enzyme;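 active = activation factor of at least 2 at 5 µM in the primary screen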;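 also: 0 = wells with 2.5 mM tranylcypromine and 1 = vehicle-only wells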
CYP2C9 inh – human CYP2C9 inhibition. CYP2C9 Supersomes, luciferin-H conversion, luminescence. inhibition, % at 5 µM. hit rate 20% among 96,000;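 active = blocking of liver enzyme CYP2C9 beyond about 50% at 5 µM, limit read from the data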
CYP2C19 inhib – inhibitors of human CYP2C19; hit rate 21% among 96,000; P33261; inhibition, % at 5 µM; CYP2C19 Supersomes, luciferin-H EGE luminescence, 30 min;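 active = CYP2C19 inhibition above a set limit at 5 µM in the primary screen, cut at about 50% in these data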;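 also: plate controls were negative control wells for no effect and 2.5 mM tranylcypromine positive control for full effect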
EphB4 ephrin blk – EphB4-ephrin-B2 interaction antagonism | EphB4 LBD / TNYL-RAW-Alexa532 peptide, fluorescence polarization | AID 720 | P54760 | hit rate 0.15% among 97,000 | inhibition, % at 7 µM;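 active = inhibition above the screen-wide mean inhibition plus 3 SD, cut at about 15% in these data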;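 also: 0% = DMSO wells and 100% = excess unlabeled TNYL-RAW peptide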
An asterisk follows results filed as active; . = no result shown.

SMILES	CYP2C9 activ	CYP2C19 activ	CYP2C9 inh	CYP2C19 inhib	EphB4 ephrin blk
CCc1ccc(NC(=O)N(C2CCCCC2)C(C)c2cccnc2)cc1 (configuration not stated)	0.8	0.8	16	17	3
O=C(NCc1ccc2c(c1)OCO2)C1CC(c2ccc(Cl)c(Cl)c2)=NO1 (configuration not stated)	0.9	0.9	8	6	0
CCn1nc(NC(=O)c2ccncc2)c2cc3ccccc3nc21	0.3	0.3	67*	70*	-2
COc1ccccc1CC(=O)NCCc1ccc(S(N)(=O)=O)cc1	.	.	.	.	7
Cc1cc(C(=O)COc2ccc(-c3nnco3)cc2)c(C)n1Cc1ccccc1	0.4	0.4	62*	60*	-11
CCOC(=O)N1CCN(C(=O)c2cnn3c(C)c(Cc4ccc(C)cc4)c(C)nc23)CC1	0.6	0.6	36	42	-8
c1ccc(-c2csc3ncn4cnnc4c23)cc1	0.9	0.9	7	9	-6
CCn1cc(C(=O)N2CCN(Cc3ccc4c(c3)OCO4)CC2)c(=O)c2ccc(C)nc21	1	1	2	-4	11
O=S(=O)(c1cc(Cl)ccc1Cl)N1CCN(Cc2ccc3c(c2)OCO3)CC1	1.1	0.5	-15	50*	5
CC(=O)Nc1nc2c(ncn2COCCOC(C)=O)c(=O)[nH]1	1	1	-2	4	3
Cc1ccc(NC(=O)CN2CCC(C(=O)c3ccc4c(c3)OCCO4)CC2)cc1	0.5	0.2	49	85*	-1
CCC(C)Sc1nc2c(c(=O)[nH]c(=O)n2C)n1Cc1ccc(Cl)cc1 (configuration not stated)	0.7	1	26	-1	.
CC(C)COn1c(=S)[nH]c2ccccc2c1=O	0.7	0.4	27	59*	1
CC(NC(=O)c1cc(-c2ccc(Br)cc2)on1)c1ccccc1 (configuration not stated)	0.8	1	19	4	-1
N#CCc1ccc(NS(=O)(=O)c2ccc(N3CCCC3=O)cc2)cc1	0.6	0.7	38	30	.
O=C(CSc1ncnc2sc3c(c12)CCCC3)c1ccco1	1	1	-3	-2	2
CCc1ccc(NC(=O)C2CCN(S(=O)(=O)c3c(C)[nH]c(=O)[nH]c3=O)CC2)cc1	0.7	0.8	30	16	-10
O=C(CN1CCOCC1)Nc1cccc(Cl)c1Cl	1.3	0.2	-30	78*	7
COc1cccc(-n2sc3c(c2=S)-c2cc(OC)ccc2NC3(C)C)c1	0.3	0.9	69*	12	-5
CCOc1ccc(C(=O)C(c2ccccc2)N2CCOCC2)cc1 (configuration not stated)	1	0.7	-2	26	4
CCOC(=O)/C(C(C)=O)=C1\OC(=O)c2ccccc21	0.4	0.8	58*	20	-3
O=C(Nc1ccc(Cl)cc1C(=O)NCCN1CCOCC1)c1ccco1	0.3	0.6	68*	36	-3
O=C1c2ccccc2C(=O)N1c1ccc(Cl)cn1	0.9	0.9	8	8	-3
Cc1nn2c3ccccc3nc2c2ccccc12	0.9	1	5	3	-2
CCCc1cc(-c2[nH]ncc2-c2ccc3c(c2)OCCCO3)c(O)cc1O	0	0	100*	100*	4
SMILES	CYP2C9 activ	CYP2C19 activ	CYP2C9 inh	CYP2C19 inhib	EphB4 ephrin blk
CC1(C)NC(=O)N(CCCOc2ccccc2Br)C1=O	0.4	0.1	57*	89*	0
O=C(CN1CCN(Cc2ccc3c(c2)OCO3)CC1)N1CCc2[nH]c3ccc(F)cc3c2C1	0.2	0.2	76*	84*	-8
CSCc1cc(N2CCOCC2)nc(SCc2ccc(Cl)c(Cl)c2)n1	0.5	0.5	49	53*	-9
N#CC(C(=O)Nc1ccccc1)=C1Nc2ccccc2N1	0.6	1.1	37	-8	-5
Cc1ccc(S(=O)(=O)CCc2nc3ccccc3s2)cc1C	0.7	0.4	29	58*	0
Cc1ccc(S(=O)(=O)Nc2nonc2C)cc1	0.9	1.1	13	-10	-1
COc1ccc(Cn2c(=O)n(Cc3ccco3)c(=N)c3c4c(sc32)COC(C)(C)C4)cc1	0.1	0.4	91*	61*	.
CC1(C)CC(=O)c2sc(N3CCCCC3)nc2C1	0.7	0.4	26	58*	9
O=S(=O)(NC1CC1)c1ccc(S(=O)(=O)N2CCc3ccccc32)cc1	0.2	0.3	82*	72*	6
Cc1ccsc1C(=O)N1CC(=O)Nc2ccccc21	1.1	0.8	-7	23	-7
O=C(c1cccc(F)c1)N1CCC(N2CCCCCC2)CC1	0.8	0.9	22	14	-2
Cc1onc(-c2c(F)cccc2Cl)c1C(=O)NC1=NCCS1	0.3	0.5	67*	54*	.
O=C(CN1CCN(Cc2ccc3c(c2)OCO3)CC1)N1CCc2[nH]c3ccccc3c2C1	0.8	0.6	24	40	1
O=C1c2ccccc2C(=O)N1Cc1nc2ccccc2c(=O)n1Cc1ccco1	0.9	0.9	10	7	.
Cc1sc2nc(CN3CCCC3)nc(N3CCC(C(N)=O)CC3)c2c1C	0.8	1	17	5	1
COc1ccc(CCn2nnnc2C(C(C)C)N2CCC(C(N)=O)CC2)cc1OC (configuration not stated)	0.9	1.2	10	-16	.
COc1ccccc1NC(=O)Nc1ccc2c(c1)OCCO2	0.5	0.2	54*	82*	1
CCOCCn1c(-c2ccc(OC)cc2)nc2ccccc21	0.7	0.7	34	26	-3
CN(C)S(=O)(=O)Nc1ccc(Oc2ccccc2)cc1	0.1	0.1	85*	95*	3
CCC(C)NC(=O)CSc1nc2ccsc2c(=O)n1NC(=O)c1ccccc1 (configuration not stated)	0.6	1	44	-5	6
O=C(Nc1ccc(OC(=O)c2ccccc2)c(-c2nc3ccccc3s2)c1)c1ccccc1	1	1	-3	2	-4
COc1ccc(-c2noc(CCC(=O)NCc3cccnc3)n2)cc1OC	0.5	0.8	54*	19	.
Cc1cc2cc(C(c3nnnn3Cc3ccccc3)N3CCc4ccccc43)c(=O)[nH]c2cc1C (configuration not stated)	0.3	0.7	68*	33	-6
Clc1ccc(-n2nnnc2-c2ccccc2)cc1Cl	0.7	0	32	95*	.
COc1ccccc1CNS(=O)(=O)c1ccc2c(c1)oc(=O)n2C	2.9*	0	-188	98*	.
COc1ccc(CCNC(=O)c2cnccn2)cc1	0.9	0.5	7	53*	.
